The list is not random: actives were taken first. Their share in the collection is about 18%.
CtBP-E1A blk: inhibitors of CtBP/E1A interaction; AlphaScreen GST-E1A/His-CtBP binding, 1536-well; active compounds read low; activity change, % (concentration not given with the values); actives 0.49% (n = 340,000); in the data active = activity change below about -65%; inconclusive = mostly about -30% to -63%
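Protein mix (5X: 125 nM each GST-E1A, His-CtBP) was incubated with pinned compound 2 h at 37 deg C in dark, in 50 mM Tris pH 8.0 buffer with 300 mM NaCl. Glutathione donor and nickel acceptor beads followed; AlphaScreen signal read after 1 h.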
TDP1 cell noCPT: qHTS for Inhibitors of human tyrosyl-DNA phosphodiesterase 1 (TDP1): qHTS in cells in absence of CPT; DT40 Tdp1-/- hTDP1 cells, no CPT, ATP luminescence, 48 h; Potency, µM (doses to about 46.2 µM), for the others: top-dose activity change, negative = growth inhibition, most hits filed as inhibitors; actives 15% (n = 420,000); AID 686978, 2013; also: potency is read from the fitted curve at half-maximal effect; nearly all actives have a fitted effect of over 55% in size
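Chicken DT40 Tdp1-/- cells stably complemented with human TDP1 were seeded at 400 cells/well with DMSO in place of 20 nM camptothecin. After compound pinning, cells grew at least 48 hr at 37 °C; viability read by CellTiter-Glo luminescence.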
IL-1B inflam inh: inhibitors of inflammasome signaling (IL-1 beta secretion). THP-1 LPS/ATP IL-1B secretion, AlphaLISA, 16 h; active compounds read low. activity change, % at 57.5 µM. actives 4.7% (n = 360,000). AID 743279; in the data active = activity change below about -50%; inconclusive = mostly about -30% to -49%
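Secreted IL-1B measured by AlphaLISA bead assay after 16 h compound exposure of THP-1 cells; compounds (final up to 57.5 uM) added 1 h before LPS (250 ng/mL) and ATP (1.25 mM) stimulation; lower signal means less secretion.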
Six1-Eya2 blk: blocks human Six1 binding to Eya2. actives 0.56% (n = 360,000). activity change, % (concentration not given with the values). AlphaScreen GST-Six1/His-Eya2 binding, biochemical; active compounds read low; in the data active = activity change below about -65%; inconclusive = mostly about -30% to -63%
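GST-Six1 + His-Eya2 (5X stock: 250/500 nM); Tris pH 8.0, 300 mM NaCl, 0.05% BSA, 0.02% Tween 20; GSH donor/Ni acceptor beads; 1 h 37 °C dark; AlphaScreen readout.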
TDP1 block: TDP1 (human) enzyme inhibition | recombinant TDP1, AlphaScreen DNA substrate cleavage | Potency, µM (series often up to 130 µM), for the others: at the highest dose activity change, negative = inhibition, most hits filed as inhibitors | actives 0.28% (n = 350,000) | AID 485290; also: potency is read from the fitted curve at half-maximal effect; nearly all actives have a fitted effect of over 40% in size
Target sequence (Q9NUW8 whole entry, looked up): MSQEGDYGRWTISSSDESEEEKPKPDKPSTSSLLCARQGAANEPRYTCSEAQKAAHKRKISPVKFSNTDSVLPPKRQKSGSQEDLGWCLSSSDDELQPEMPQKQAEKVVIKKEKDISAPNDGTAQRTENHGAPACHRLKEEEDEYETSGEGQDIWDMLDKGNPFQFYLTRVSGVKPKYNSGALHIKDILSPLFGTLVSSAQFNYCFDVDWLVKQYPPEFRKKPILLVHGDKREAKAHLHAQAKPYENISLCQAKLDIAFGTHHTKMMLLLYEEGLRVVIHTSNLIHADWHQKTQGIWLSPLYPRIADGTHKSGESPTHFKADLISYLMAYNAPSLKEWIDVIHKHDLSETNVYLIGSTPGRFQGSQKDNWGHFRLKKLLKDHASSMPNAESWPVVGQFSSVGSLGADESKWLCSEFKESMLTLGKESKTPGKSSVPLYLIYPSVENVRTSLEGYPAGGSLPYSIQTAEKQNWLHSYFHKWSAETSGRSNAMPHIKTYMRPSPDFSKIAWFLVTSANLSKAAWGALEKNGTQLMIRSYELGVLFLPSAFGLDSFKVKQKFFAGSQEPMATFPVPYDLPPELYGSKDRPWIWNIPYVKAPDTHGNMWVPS
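Recombinant human Tdp1 (E. coli-expressed, 1 nM final) preincubated with compounds 15 min at room temperature, then 5'-biotin/3'-phosphotyrosine-FITC DNA substrate (15 nM final) added for 5 min. AlphaScreen beads (10 ug/ml final) added 10 min; cleavage lowers signal.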
TDP1 cell CPT: growth inhibition of DT40 Tdp1-/-;hTDP1 cells with camptothecin (screen for TDP1 inhibitors); chicken DT40 Tdp1-/-;hTDP1 cells + 20 nM CPT, ATP luminescence, 48 h; Potency, µM (titrated, usually from 46.2 µM), for inactives: at the highest dose activity change, negative = growth inhibition, actives largely listed as inhibitors; actives 12% (n = 420,000); also: potency is read from the fitted curve at half-maximal effect; nearly all actives have a fitted effect of over 55% in size
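Cell growth measured by CellTiter-Glo luminescence after a minimum 48 h, 37 C compound exposure with 20 nM CPT in Tdp1-knockout DT40 cells stably expressing hTDP1, seeded 400/well; qHTS titration format.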
Starred values were filed as active, the others as inactive; ? = inconclusive; . = no result shown. Unless noted, calls follow the shape of the dose curve; as a rule, active = well fitted curve in the direction sought with a large enough effect; inconclusive = small, poorly fitted or top-dose-only effect, or another doubt; inactive = no such curve, though single readings can be large; an effect the other way counts as inactive or inconclusive. % is scaled to controls: 0 for no effect and ±100 for the full control effect.

SMILES | CtBP-E1A blk | TDP1 cell noCPT | IL-1B inflam inh | Six1-Eya2 blk | TDP1 block | TDP1 cell CPT
Cc1ccc(C)c(NC2=C(Cl)C(=O)OC2OC(=O)c2ccco2)c1 (centres undefined) | 6 | 23µM* | -90* | 6 | 6% | 23µM*
Fc1ccc(CN2CCN(c3ncnc4scc(-c5ccccc5)c34)CC2)cc1 | -6 | ? | ? | -29 | . | ?
CN1CCN(C2=Nc3ccccc3Sc3ccc(Cl)cc32)CC1 | . | 11µM* | . | . | 9% | ?
CCN(Cc1ccccc1)Cc1c(O)ccc2c(=O)c(-c3ccc(Cl)cc3)c(C(F)(F)F)oc12 | . | -6% | . | . | . | -5%
CC1CC2CCCC(O)=C2C(=O)O1 (centres undefined) | -17 | -2% | -8 | 4 | . | -1%
Cc1cc(C)cc(CSc2nnc(C)c(=O)[nH]2)c1 | -11 | -17% | 13 | 3 | 0% | -5%
Cc1[nH]n(C(N)=S)c(=O)c1N=Nc1cccc(Cl)c1 | 3 | ? | -3 | -9 | . | ?
Cc1cccc(S(=O)(=O)c2cn(Cc3ccccc3)c3cc(N4CCC(C)CC4)c(F)cc3c2=O)c1 | . | 8.2µM* | . | . | 0% | 5.8µM*
COc1cc(NC(=O)c2cccc3c2C(=O)N(Cc2cccnc2)C3)cc(OC)c1OC | 1 | ? | -56* | 1 | 5% | ?
c1ccc2c(c1)NC1(CCCC1)n1c-2nc2ccccc21 | 7 | ? | -79* | -2 | 1% | ?
CCCCCCCCN1[C@@H](CC(=O)OCC)c2cc(F)ccc2S1(=O)=O | -8 | ? | 33 | 34 | . | ?
COc1cc(OC)c(OC)cc1CN1CCc2nc(Nc3ccc4c(c3)OCCO4)ncc2C1 | . | ? | . | . | 4% | 16µM*
O=C(NCc1ccccn1)c1cc(-c2ccc(Br)cc2)nc2ccccc12 | 4 | 13µM* | -4 | 4 | 3% | ?
O=C1CCN(CCc2ccccc2)CCN1CCSc1ccc(Br)cc1 | -7 | ? | -16 | -4 | 9% | ?
Cc1ccc(S(=O)(=O)n2nccc2-c2c(-c3ccc(Cl)cc3)noc2C)cc1 | 7 | 16µM* | -14 | 8 | -3% | ?
Cc1nc(SCC(=O)NCc2ccco2)c2c(C)c(C)sc2n1 | 19 | -19% | 11 | 6 | 1% | -28%
Cc1ccc(-n2ncc3c(N4CCN(C)CC4)ncnc32)cc1C | . | ? | . | . | 10% | ?
COc1ccccc1-c1nnc2n1N=C(c1c(OC)cccc1OC)CS2 | . | . | . | . | 4% | .
COc1ccc(CCNC(=O)C(=O)Nc2ccc(C)c(C)c2)cc1OC | . | -24% | . | . | 9% | -16%
Cc1ccc(C)c(N2CCN(c3nc4ccccc4c4nc(-c5cccnc5)nn34)CC2)c1 | . | -27% | . | . | 4% | -16%
COc1ccc(OC)c(C(c2nnnn2CCc2ccccc2)N2CCN(c3ccccc3)CC2)c1 (centres undefined) | -23 | 35µM* | -85* | ? | 9% | ?
COc1ccc(CCNC(=O)c2cn(C)c3ccc(S(=O)(=O)N4CCOCC4)cc3c2=O)cc1OC | 0 | -11% | ? | -3 | 3% | ?
O=C(c1cc(C(F)(F)F)cc(C(F)(F)F)c1)N1CCC2(CC1)CN(Cc1ccncc1)C2 | . | ? | . | . | . | -6%
CCN(CC)S(=O)(=O)c1ccc(C)c(NC(=O)CNc2cccc(S(=O)(=O)N3CCCC3)c2)c1 | -2 | 13µM* | 3 | 2 | 0% | 18µM*
Cc1ccc(C2(O)CN(c3ccccc3C)C3=[N+]2CCS3)cc1 (centres undefined) | 2 | 18µM* | 30 | 1 | 3% | 12µM*
CC(C)Oc1ccc(CNC(=O)c2cccc(NC(=O)N3CCSc4ncccc43)c2)cc1 | . | 21µM* | . | . | 6% | ?
Cc1ccc(S(=O)(=O)N2CCCN(S(=O)(=O)c3ccc(C)c(C)c3)CC2)cc1C | -15 | 18µM* | 0 | 1 | -1% | 23µM*
COc1cccc(NC(=O)N(C)C[C@@H]2Oc3cc(Br)ccc3S(=O)(=O)N([C@@H](C)CO)C[C@H]2C)c1 | -4 | -9% | 8 | 6 | . | 1%

Assay outcomes as filed in PubChem BioAssay.
